In all, about 33,000 sequences were measured (“e-score”: median about -0.038, highest 2% from about 0.33 on). This excerpt belongs to a sample that is enriched for the highest values.
The sequences below were run against T1, GST-Rok-C97-191 (Bacillus subtilis subsp. subtilis str. …, UniProt O34857 97-191) (assay: protein binding microarray; Rok is a gene silencer of Bacillus subtilis; high values mean tight binding). Conditions: protein: recombinant; tags: GST (pTH5325, pDEST15-Magic modified); dsDNA, one strand shown.
T1 sequence: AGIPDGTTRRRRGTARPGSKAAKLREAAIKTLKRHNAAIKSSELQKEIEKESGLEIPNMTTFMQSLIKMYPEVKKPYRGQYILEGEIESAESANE
How it was run: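 Each has a 25-mer constant primer and a 35-mer variable part from a de Bruijn sequence of order 10, covering every non-palindromic 8-mer at least 32 times (palindromic 16). Preference for each 8-mer is given as a rank-based, unitless enrichment score (E-score). Its range runs from 0.5 (most favored) to −0.5 (most disfavored).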

| Sequence | binding signal |
| --- | --- |
| ATTTAGGG | -0.024 E-score |
| GAATCTCC | 0.0847 E-score |
| GCCCATTA | -0.125 E-score |
| CGCGATTA | 0.0183 E-score |
| AGATATAA | 0.282 E-score |
| GGTATAAA | 0.352 E-score |
| GTAGTAAA | 0.338 E-score |
| CTATTATC | 0.211 E-score |
| AGATTGTG | 0.09 E-score |
| CAAGCCTG | -0.132 E-score |
| AGCACGGA | 0.0231 E-score |
| GGTAACTA | 0.336 E-score |
| AATGGTAT | 0.328 E-score |
| GGTATAAC | 0.266 E-score |
| GGTAAAGA | 0.177 E-score |
| ATGACGGG | -0.176 E-score |
| CAAGGATG | -0.044 E-score |
| GTTGTATA | 0.351 E-score |
| AATTCGAT | 0.215 E-score |
| ATAAACTC | 0.173 E-score |
| AAATTATC | 0.364 E-score |
| GTTAGATA | 0.321 E-score |
| GGTATATA | 0.406 E-score |
| AATGGCGG | -0.112 E-score |
| GATATAGA | 0.244 E-score |

| Sequence | binding signal |
| --- | --- |
| TAGCACTA | 0.191 E-score |
| AATATCTC | 0.28 E-score |
| AGGTAGAG | 0.118 E-score |
| GATTACTA | 0.354 E-score |
| CCTAGTAA | 0.145 E-score |
| ACATATGA | 0.00179 E-score |
| TAATAGCA | 0.276 E-score |
| CACATGTC | -0.0475 E-score |
| GGGTAGAC | -0.0486 E-score |
| TATCAATA | 0.331 E-score |
| CAGACTAA | -0.0795 E-score |
| AGGAGACG | -0.19 E-score |
| AATAGATC | 0.161 E-score |
| TACGTTCA | 0.085 E-score |
| AAGTAACA | 0.177 E-score |
| ATCCCGTC | -0.181 E-score |
| GCATCTGA | -0.0514 E-score |
| CTTTACTC | -0.199 E-score |
| AACCTCAA | -0.0809 E-score |
| ATTAGATC | 0.0978 E-score |
| CGCTTCAC | -0.177 E-score |
| ATAAAGGC | 0.052 E-score |
| TCTTAAAA | -0.0115 E-score |
| CAGGGCCA | -0.145 E-score |
| CACTATCA | 0.175 E-score |

| Sequence | binding signal |
| --- | --- |
| ATGTACTA | 0.376 E-score |
| ATTCGCCC | -0.192 E-score |
| GGTTTGGA | -0.0233 E-score |
| GTAATGAA | -0.0192 E-score |
| GTATTTAA | 0.273 E-score |
| AAATTTTC | 0.182 E-score |
| TGGAGGAA | -0.00731 E-score |
| CATCCCTA | -0.0266 E-score |
| GCTTTCAA | -0.116 E-score |
| AAATTATT | 0.296 E-score |
| CACTACTC | -0.0277 E-score |
| GGTAAATA | 0.318 E-score |
| CTGACATA | -0.188 E-score |
| CGTTGGAG | -0.19 E-score |
| ATACTGCA | 0.287 E-score |
| CTGTAATA | 0.334 E-score |
| GAGCTGCC | 0.0253 E-score |
| ACGTTTCC | -0.131 E-score |
| GTAAATAC | 0.336 E-score |
| AGGCCTAG | 0.0496 E-score |
| CGCAAATA | 0.178 E-score |
| AGAAGAAA | 0.00841 E-score |
| CCGTTGGA | -0.177 E-score |
| CTATAATA | 0.34 E-score |
| CGAGCCGA | -0.177 E-score |

| Sequence | binding signal |
| --- | --- |
| AGTAGCTA | 0.37 E-score |
| CCTAATGC | -0.154 E-score |
| GTGGTAAA | 0.21 E-score |
| AGTGGATG | -0.131 E-score |
| GCTATATA | 0.355 E-score |
| ACTAGAGA | 0.118 E-score |
| CACCTCGC | -0.148 E-score |
| CAGCTGCA | -0.0452 E-score |
| ATAACTAT | 0.383 E-score |
| GAAACTAA | 0.313 E-score |
| ATTAACTC | 0.124 E-score |
| GGTTTCTA | 0.353 E-score |
| GTAATATA | 0.335 E-score |
| AAAGGATG | -0.047 E-score |
| GACGTATA | 0.174 E-score |
| AACTACCC | 0.338 E-score |
| ATACTATC | 0.359 E-score |
| CCTGAAAC | -0.0142 E-score |
| ATTAATTA | 0.391 E-score |
| TAACTAGA | 0.247 E-score |
| ACTACTAT | 0.46 E-score |
| GAATATTA | 0.2 E-score |
| GGCAAGAA | -0.058 E-score |
| CTAATGTA | 0.185 E-score |
| ATAGATAA | 0.325 E-score |

| Sequence | binding signal |
| --- | --- |
| GTGGCAAA | 0.0701 E-score |
| ACTTTGGA | -0.0486 E-score |
| CGATCTAG | 0.26 E-score |
| AACATCCG | 0.0335 E-score |
| ACTACAAC | 0.295 E-score |
| CCTAGATA | 0.0777 E-score |
| GCCGCAAC | -0.128 E-score |
| GTACCACA | 0.0685 E-score |
| AATATAAA | 0.361 E-score |
| GCTAGCCA | 0.153 E-score |
| AATTATAG | 0.303 E-score |
| ACTAATTC | 0.373 E-score |
| AGGTATTC | -0.0121 E-score |
| TGGTCTAA | 0.0359 E-score |
| GACTACCA | 0.141 E-score |
| ACCTTCGG | -0.173 E-score |
| GAATTACC | 0.18 E-score |
| TACCGGTA | 0.355 E-score |
| ATGCTACC | 0.00967 E-score |
| GGATAGAA | 0.195 E-score |
| TAAAAATA | 0.351 E-score |
| GACTAGTA | 0.368 E-score |
| CGACCAAC | -0.152 E-score |
| ATATTTAG | 0.201 E-score |
| ACTAGTAA | 0.423 E-score |

| Sequence | binding signal |
| --- | --- |
| ATAATTAT | 0.137 E-score |
| GTAGCTGA | 0.279 E-score |
| ACTCTTTA | 0.0447 E-score |
| GACTTGGC | -0.0709 E-score |
| ATATTTGC | 0.295 E-score |
| AGTTTCTA | 0.389 E-score |
| ATAAAATG | 0.246 E-score |
| CAGACGGA | -0.1 E-score |
| ATTTCTAA | 0.357 E-score |
| ATAGTAGC | 0.378 E-score |
| TTACGTAA | 0.261 E-score |
| GTAAGATA | 0.229 E-score |
| GAGCTAGC | 0.0567 E-score |
| ATGTACAG | 0.317 E-score |
| AGTAAAAA | 0.341 E-score |
| GTTATTTA | 0.273 E-score |
| ATAATGTA | 0.405 E-score |
| GTAGTGCA | 0.015 E-score |
| GAAGCTAC | 0.309 E-score |
| ACTAATGC | 0.262 E-score |
| GATACTAC | 0.313 E-score |
| ACAAGGGC | -0.198 E-score |
| TCCGGAGA | -0.0285 E-score |
| TACAACAA | 0.353 E-score |
| ACATGTTA | 0.144 E-score |

| Sequence | binding signal |
| --- | --- |
| CCACTAAC | 0.0126 E-score |
| AAGTCTAG | 0.0844 E-score |
| GTTTGTTA | 0.13 E-score |
| CCCAGCAG | -0.112 E-score |
| AAGACGGC | -0.186 E-score |
| TACTACTA | 0.44 E-score |
| GGCTATAC | -0.00424 E-score |
| AGACCTGC | -0.148 E-score |
| GAGATGAA | -0.0161 E-score |
| ACTACTAC | 0.419 E-score |
| AACGGACC | -0.186 E-score |
| ACCTCGAT | 0.113 E-score |
| AGACCTAG | 0.0543 E-score |
| GGATTCTA | 0.293 E-score |
| TAAATCTA | 0.364 E-score |
| CAATTCTA | 0.287 E-score |
| GCTGGTTA | 0.0982 E-score |
| CATCTAAA | 0.111 E-score |
| CATCTATC | 0.201 E-score |
| GCAGATAA | 0.127 E-score |
| ATAGTATC | 0.278 E-score |
| CGATAGAA | 0.359 E-score |
